# According to PubChem BioAssay (NCATS):
# Results filed as inconclusive are left out. Unmarked numbers belong to inactive results. The source made the active and inactive calls. Calls come from the whole dose curve; as a rule, active = well fitted inhibition curve with a large enough effect; inconclusive = small, poorly fitted or top-dose-only effect; inactive = no such curve, though single readings can be large or run the other way.
# Target: Nuclear receptor subfamily 1 group I member 3 (Homo sapiens) (UniProt Q14994)
# Sequence (Q14994 whole entry, looked up): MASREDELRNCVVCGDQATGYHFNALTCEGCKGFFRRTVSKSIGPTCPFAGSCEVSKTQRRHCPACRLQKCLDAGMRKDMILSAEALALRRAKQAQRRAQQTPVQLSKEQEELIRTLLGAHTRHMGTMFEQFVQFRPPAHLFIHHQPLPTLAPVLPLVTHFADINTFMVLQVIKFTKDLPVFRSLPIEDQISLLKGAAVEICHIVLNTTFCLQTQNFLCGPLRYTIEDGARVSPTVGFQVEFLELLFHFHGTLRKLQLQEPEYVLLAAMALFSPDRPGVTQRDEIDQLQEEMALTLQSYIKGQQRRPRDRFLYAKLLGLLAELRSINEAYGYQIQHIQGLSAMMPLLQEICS
# Assay: qHTS for Constitutive Androstane Receptor (CAR) Antagonist screened against the NCATS CANVASS Library (AID 1347372);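 for activity change, negative = inhibition: cells stimulated with 50 nM CITCO agonist so inhibition reflects antagonism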
# Conditions: HepG2-hCAR-CYP2B6 luciferase, CITCO-stimulated antagonist mode; series mostly up to 46.1 µM; activity change, negative = inhibition: at the top concentration
# Procedure, shortened: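 Antagonist mode: compound added alongside 50 nM CITCO to HepG2-hCAR-CYP2B6 reporter cells, 24hr at 37C. Viability by CellTiter-Fluor fluorescence, then CAR-driven luciferase by ONE-Glo luminescence.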
# % is set by controls: 0 for no effect and ±100 for the full control effect; potency is the fitted concentration of half-maximal effect.
Compound,"activity change, negative = inhibition",Potency
Cc1occ2c1C(=O)c1c(cc(O)c(O)c1O)C2=O,3.03%,–
O=C1CC2OCC=C3CN4C5CC3C2[C@@H]2N1c1ccccc1[C@]52C[C@@H]4C1=C[C@H]2C3CC4N(CC[C@@]45c4ccccc4N(C1=O)[C@@H]25)C/C3=C/CO (stereo not given in full),110%,–
CCC(=O)CCCCC[C@@H]1NC(=O)[C@H]2CCCCN2C(=O)[C@H](C(C)C)NC(=O)[C@H](Cc2cn(OC)c3ccccc23)NC1=O,–,11.7 µM (active)
C/C(=C\[C@H](C)C(=O)CCCC1CC(=O)NC(=O)C1)[C@@H]1OC(=O)/C=C/CC/C=C/[C@H](O)[C@@H](O)[C@@H]1C,–,3.31 µM (active)
C/C=C(/C)c1c(Cl)c(O)c(C)c2c1Oc1c(Cl)c(O)c(Cl)c(C)c1C(=O)O2,16.4%,–
C=C[C@@]1(C)CC[C@@H]([C@H](C)C(=O)/C=C/C(C)(C)O)O1,88%,–
C=CC(CCCCC)C1C(=O)NC(=O)C1C(=O)C1C(/C=C/C)C=CC2CC(C(=O)O)CC(C)C21 (stereo not given),2.51%,–
C=C1CC[C@@H](O[C@H]2C[C@@](O)([C@H](C)NC(=O)c3[nH]c(C)c(Cl)c3Cl)[C@H](O)[C@@H](C)O2)[C@@H]2C=C[C@H](C)C(/C(O)=C3/C(=O)[C@H](C(C)C)N([C@@H]4O[C@H](C)[C@H](OC(N)=O)[C@H](OC(C)=O)[C@@H]4OC)C3=O)[C@@H]12 (stereo not given in full),-9.83%,–
COc1ccc([C@@H]2CC(=O)c3c(cc(O)c(C/C=C(\C)CCC=C(C)C)c3O)O2)cc1,30.2% [at 9.19 µM],–
O=c1cc(-c2ccc(O)c(O)c2)oc2cc(O[C@@H]3O[C@H](CO)[C@@H](O)[C@H](O)[C@H]3O)cc(O)c12,102%,–
